Measured values taken from PubChem BioAssay (NCI).
This is part of a sample that, as a whole, favours compounds with a hit. Of some 79,000 tested, about 15% had one in any assay. Calls of active or inactive are those of the source. Cut-off read from the data, not from the text of the source: active = growth inhibition above about 70%; inactive = the rest.

Key:
[1] = NCI Yeast Anticancer Drug Screen. Data for the rad52 strain (AID 147);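 note: 0% = growth of vehicle-treated control cultures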; settings: S. cerevisiae rad52 mutant growth inhibition, active compounds read high
Summary of the method: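 DNA repair-defective yeast; compound exposure; growth scored against vehicle controls.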

[2] = NCI Yeast Anticancer Drug Screen. Data for the rad50EPP+ strain (AID 151);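 note: 0% = growth of vehicle-treated control cultures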; settings: S. cerevisiae rad50 mutant strain, active compounds read high
Summary of the method: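 rad50EPP+ yeast treated with test compounds. Readout: growth vs vehicle control.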

[3] = NCI Yeast Anticancer Drug Screen. Data for the mgt1 strain (AID 153); settings: S. cerevisiae mgt1 mutant growth inhibition, active compounds read high
Summary of the method: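 Growth inhibition relative to vehicle controls was scored for the mgt1 yeast strain after compound exposure.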

[4] = NCI Yeast Anticancer Drug Screen. Data for the rad50 strain (AID 155);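 note: 0% = growth of vehicle-only cultures of the same strain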; settings: S. cerevisiae rad50 strain growth inhibition, active compounds read high
Summary of the method: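 Readout: growth inhibition relative to vehicle-treated cultures. Compound exposure was carried out in a genetically defined yeast strain deficient in DNA damage repair.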

[5] = NCI Yeast Anticancer Drug Screen. Data for the mec2-1 strain (AID 157); settings: S. cerevisiae mec2-1 strain, active compounds read high
Summary of the method: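 Growth inhibition is read against vehicle-treated controls after compound exposure of the mec2-1 yeast strain, which is defective in DNA damage repair or cell cycle control.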

[6] = NCI Yeast Anticancer Drug Screen. Data for the rad14 strain (AID 159);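 note: 0% = growth of vehicle-treated control cultures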; settings: S. cerevisiae rad14 strain growth inhibition, active compounds read high
Summary of the method: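 Growth inhibition vs vehicle controls; genetically altered yeast strain (DNA damage repair defect) treated with test compounds.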

[7] = NCI Yeast Anticancer Drug Screen. Data for the sgs1 mgt1 strain (AID 161);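 note: 0% = growth of cultures given vehicle only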; settings: S. cerevisiae sgs1 mgt1 strain, active compounds read high
Summary of the method: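 This yeast growth screen uses a strain with defined DNA-repair lesions; compound-treated growth is compared with vehicle-treated growth.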

[8] = NCI Yeast Anticancer Drug Screen. Data for the CLN2oe strain (AID 163);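 note: 0% = growth of vehicle-only control cultures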; settings: S. cerevisiae CLN2oe strain, active compounds read high
Summary of the method: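 Compound-treated yeast; growth vs vehicle ctrl = % inhibition. Genetically altered strain (cell-cycle control).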

[9] = NCI Yeast Anticancer Drug Screen. Data for the cln2 rad14 strain (AID 165);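 note: 0% = growth equal to vehicle treated cultures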; settings: S. cerevisiae cln2 rad14 strain, active compounds read high
Summary of the method: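 Growth inhibition, relative to vehicle-treated controls, is the read-out. The test organism is a yeast strain with defined genetic alterations, cln2 rad14.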

[10] = NCI Yeast Anticancer Drug Screen. Data for the bub3 strain (AID 167); settings: S. cerevisiae bub3 mutant strain, active compounds read high
Summary of the method: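 Readout: yeast growth inhibition, expressed relative to vehicle-only wells. The test organism is a mutant strain from a panel with lesions in DNA repair or checkpoint genes.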

[11] = NCI Yeast Anticancer Drug Screen. Data for the wt2 strain (AID 169);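 note: 0% = growth of vehicle-treated yeast cultures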; settings: S. cerevisiae wt2 strain growth inhibition, active compounds read high
Summary of the method: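 Compound exposure of yeast; growth compared with vehicle controls; inhibition reported.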

[12] = NCI Yeast Anticancer Drug Screen. Data for the mlh1 strain (AID 171);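 note: 0% = growth of vehicle-treated control cultures of the same strain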; settings: S. cerevisiae mlh1 strain growth inhibition, active compounds read high
Summary of the method: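 Compounds are applied to a genetically altered yeast strain, and its growth is compared with that of vehicle-treated cultures to give percent inhibition.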

[13] = NCI Yeast Anticancer Drug Screen. Data for the sgs1 strain (AID 173);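 note: 0% = growth of vehicle-only control cultures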; settings: S. cerevisiae sgs1 mutant, active compounds read high
Summary of the method: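 Compounds applied to genetically altered yeast; growth compared with vehicle-treated cultures to give % inhibition.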

[14] = NCI Yeast Anticancer Drug Screen. Data for the mlh1 rad18 strain (AID 175); settings: S. cerevisiae mlh1 rad18 strain growth inhibition, active compounds read high
Summary of the method: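 Cells of a genetically altered yeast strain, deficient in DNA damage repair, were treated with compound. Their growth was then compared with that of vehicle-treated cultures to give inhibition.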

[15] = NCI Yeast Anticancer Drug Screen. Data for the rad18 strain (AID 177); settings: S. cerevisiae rad18 mutant growth inhibition, active compounds read high
Summary of the method: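 Compounds are applied to a repair-deficient yeast strain, and growth is compared with that of vehicle-treated cultures to give percent inhibition.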

[16] = NCI Yeast Anticancer Drug Screen. Data for the wt1 strain (AID 149);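 note: 0% = growth of vehicle-treated wt1 cultures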; settings: S. cerevisiae wt1 strain (SPY 50644) growth inhibition, active compounds read high
Summary of the method: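 Growth inhibition read against vehicle controls after compound exposure of the wt1 yeast strain.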

[17] = at 5.0 µM (retest, dose inferred, filed as 0.5)
[18] = at 50.0 µM (retest, dose inferred, filed as 5.0)

Measured: growth inhibition

C[Si](C)(C)CNC(=O)OCc1ccccc1
inactive: [1]; at 1.2 µM -1% | [1]; at 3.7 µM -4% | [1]; at 11.0 µM 6% | [1]; at 33.0 µM 2% | [1]; at 100.0 µM 16% | [2]; at 1.2 µM 1% | [2]; at 3.7 µM -1% | [2]; at 11.0 µM 10% | [2]; at 33.0 µM 21% | [2]; at 100.0 µM 41% | [3]; at 1.2 µM 7% | [3]; at 3.7 µM 5% | [3]; at 11.0 µM -5% | [3]; at 33.0 µM -4% | [3]; at 100.0 µM 12% | [4]; at 1.2 µM 1% | [4]; at 3.7 µM -10% | [4]; [17] -1% | [4]; at 11.0 µM 1% | [4]; at 33.0 µM 19% | [4]; [18] -8% | [4]; at 50.0 µM 37.1% | [4]; at 100.0 µM 56% | [5]; at 1.2 µM -2% | [5]; at 3.7 µM -3% | [5]; [17] -1% | [5]; at 11.0 µM 1% | [5]; at 33.0 µM 1% | [5]; [18] 32% | [5]; at 50.0 µM 21.9% | [5]; at 100.0 µM 11% | [6]; at 1.2 µM -1% | [6]; at 3.7 µM -1% | [6]; at 11.0 µM 0% | [6]; at 33.0 µM 0% | [6]; at 100.0 µM 6% | [7]; [17] -8% | [7]; [18] -13% | [7]; at 50.0 µM 4.25% | [8]; at 1.2 µM -3% | [8]; at 3.7 µM -3% | [8]; at 11.0 µM 7% | [8]; at 33.0 µM 4% | [8]; at 100.0 µM 5% | [9]; [17] 14% | [9]; [18] 20% | [9]; at 50.0 µM -22.8% | [10]; at 1.2 µM 4% | [10]; at 3.7 µM 15% | [10]; [17] 6% | [10]; at 11.0 µM 35% | [11]; at 1.2 µM -1% | [11]; at 3.7 µM -1% | [11]; at 11.0 µM -1% | [11]; at 33.0 µM 0% | [11]; at 100.0 µM 3% | [12]; at 1.2 µM 3% | [12]; at 3.7 µM -7% | [12]; at 11.0 µM 4% | [12]; at 33.0 µM 18% | [12]; at 100.0 µM 38% | [13]; at 1.2 µM 1% | [13]; at 3.7 µM -1% | [13]; at 11.0 µM 1% | [13]; at 33.0 µM 1% | [13]; at 100.0 µM 4% | [14]; [17] -14% | [14]; [18] -1% | [14]; at 50.0 µM 7.5% | [15]; at 1.2 µM -3% | [15]; at 3.7 µM -2% | [15]; at 11.0 µM 8% | [15]; at 33.0 µM 17% | [15]; at 100.0 µM 49%
active: [10]; at 33.0 µM 83% | [10]; [18] 93% | [10]; at 50.0 µM 93.5% | [10]; at 100.0 µM 94%

O=C(CC(=O)n1nc(-c2ccccc2)c(N=Nc2ccccc2C(=O)O)c1-c1ccccc1)Nc1ccc(Cl)cc1
active: [10]; [18] 71% | [10]; at 50.0 µM 88.7% | [10]; at 100.0 µM 72%
inactive: [1]; at 1.2 µM -2% | [1]; at 3.7 µM -1% | [1]; at 11.0 µM -1% | [1]; at 33.0 µM -2% | [1]; at 100.0 µM 8% | [16]; at 1.2 µM -1% | [16]; at 3.7 µM -4% | [16]; at 11.0 µM -3% | [16]; at 33.0 µM -4% | [16]; at 100.0 µM -4% | [2]; at 1.2 µM 2% | [2]; at 3.7 µM 6% | [2]; at 11.0 µM 15% | [2]; at 33.0 µM 23% | [2]; at 100.0 µM 37% | [4]; at 1.2 µM -2% | [4]; at 3.7 µM 1% | [4]; [17] 7% | [4]; at 11.0 µM 1% | [4]; at 33.0 µM 2% | [4]; [18] 16% | [4]; at 50.0 µM 49% | [4]; at 100.0 µM 14% | [5]; at 1.2 µM -2% | [5]; at 3.7 µM -1% | [5]; [17] 3% | [5]; at 11.0 µM -2% | [5]; at 33.0 µM -3% | [5]; [18] 4% | [5]; at 50.0 µM 36.2% | [5]; at 100.0 µM 2% | [6]; at 1.2 µM -1% | [6]; at 3.7 µM 2% | [6]; at 11.0 µM 3% | [6]; at 33.0 µM 3% | [6]; at 100.0 µM 29% | [7]; [17] -5% | [7]; [18] 20% | [7]; at 50.0 µM 41.7% | [8]; at 1.2 µM -4% | [8]; at 3.7 µM -3% | [8]; at 11.0 µM -7% | [8]; at 33.0 µM -10% | [8]; at 100.0 µM -15% | [9]; [17] 2% | [9]; [18] 24% | [9]; at 50.0 µM 9.4% | [10]; at 1.2 µM 8% | [10]; at 3.7 µM 15% | [10]; [17] 6% | [10]; at 11.0 µM 28% | [10]; at 33.0 µM 46% | [12]; at 1.2 µM -2% | [12]; at 3.7 µM -3% | [12]; at 11.0 µM -3% | [12]; at 33.0 µM -6% | [12]; at 100.0 µM 6% | [13]; at 1.2 µM -2% | [13]; at 3.7 µM -1% | [13]; at 11.0 µM 1% | [13]; at 33.0 µM 0% | [13]; at 100.0 µM 21% | [14]; [17] -11% | [14]; [18] 43% | [14]; at 50.0 µM 36% | [15]; at 1.2 µM -4% | [15]; at 3.7 µM -1% | [15]; at 11.0 µM 3% | [15]; at 33.0 µM 6% | [15]; at 100.0 µM 43%
